Giardia FBPA inh: qHTS Assay for Inhibitors of Fructose-1,6-bisphosphate Aldolase from Giardia Lamblia; A8B2U2; purified Giardia FBPA; Potency, µM (doses to about 59.6 µM), inactives show top-dose activity, negative = inhibition, hits mostly inhibitors; 290,000 compounds, 0.71% hits; AID 2451, 2010; note: potency is the fitted concentration of half-maximal effect; nearly all actives have a fitted effect of over 55% in size
Target sequence (A8B2U2 whole entry, looked up): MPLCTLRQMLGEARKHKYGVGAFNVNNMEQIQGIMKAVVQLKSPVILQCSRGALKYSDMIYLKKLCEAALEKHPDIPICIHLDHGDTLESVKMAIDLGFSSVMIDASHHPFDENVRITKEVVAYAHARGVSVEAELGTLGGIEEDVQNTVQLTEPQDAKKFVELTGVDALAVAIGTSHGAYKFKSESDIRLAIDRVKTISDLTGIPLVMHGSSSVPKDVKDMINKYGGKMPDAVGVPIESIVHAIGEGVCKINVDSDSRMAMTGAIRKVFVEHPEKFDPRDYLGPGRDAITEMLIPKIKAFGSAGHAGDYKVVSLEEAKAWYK
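Giardia FBPA (40 nM reagent) was preincubated 10 min at RT with compound (up to 57.5 uM final), then substrate plus GAPDH/TPI/NAD/arsenate coupling system with diaphorase/resazurin was added; resorufin fluorescence (525/598 nm) was read after 20 min.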
Pf growth 48h: Primary qHTS for delayed death inhibitors of the malarial parasite plastid, 48 hour incubation | P. falciparum luciferase growth in erythrocytes, 48 h | Potency, µM (series often up to 28.7 µM), inactives show top-dose activity change, negative = inhibition, actives largely listed as inhibitors | 310,000 compounds, 5.9% hits | AID 504832, 2011; note: potency is the fitted concentration of half-maximal effect
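A one-generation exposure of luciferase-tagged malaria parasites in RPMI 1640/Albumax erythrocyte culture, 37 C and 5% CO2. Inhibition is inferred from decreased luminescence after adding detection reagent.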
Sm TGR inh: qHTS Assay for the Inhibitors of Schistosoma Mansoni Peroxiredoxins | 360,000 compounds, 3% hits | Schistosoma mansoni thioredoxin glutathione reductase (TGR), Q962Y6 | Potency, µM (doses to about 114 µM), for inactives: at the top dose activity change, negative = inhibition, actives largely listed as inhibitors | purified TGR, DTNB reduction, TNB absorbance 405 nm; note: potency is the fitted concentration of half-maximal effect; nearly all actives have a fitted effect of over 60% in size
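TGR 20 nM + NADPH 100 uM (dispensed conc.), cpd preinc 15 min RT; start with NADPH (500 uM addition) then DTNB (15 mM addition). Kinetic TNB absorbance, 405 nm filter. Four-parameter Hill fit across titration.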
Pf growth 96h: Primary qHTS for delayed death inhibitors of the malarial parasite plastid, 96 hour incubation | P. falciparum luciferase reporter growth, 96 h | Potency, µM (doses to about 28.7 µM), for the others: at the top dose activity change, negative = inhibition, most hits filed as inhibitors | 320,000 compounds, 6.9% hits | AID 504834, 2011; note: potency is the fitted concentration of half-maximal effect
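Cell-based qHTS: luciferase-tagged P. falciparum in erythrocytes (2% hematocrit, 0.05% parasitemia final) incubated with compounds for 96 hours, 37 C, 5% CO2; luciferase detection reagent then added and luminescence measured.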
HCMV antiviral: qHTS Assay for inhibitors of the human cytomegalovirus (HCMV) | HFF cells, HCMV-luciferase reporter, 72 h; hits give low values | activity change, negative = inhibition, % at 57.5 µM | 410,000 compounds, 4.5% hits | AID 1259415, 2018; in the data active = activity change below about -60%; inconclusive = no clear call, values can overlap the other calls; inactive = above about -39%
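Compounds were evaluated in HFFs infected with an HCMV luciferase reporter virus (MOI 1 PFU/cell). Luciferase in lysates collected 72 h post infection served as the replication measure.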
Numbers without * were called inactive; ? = inconclusive; / = no result given. This is a sample that favours compounds with a hit; in the whole collection about 14% have one here. Unless noted, calls come from the whole dose curve; as a rule, active = well fitted curve in the direction sought with a large enough effect; inconclusive = small, poorly fitted or top-dose-only effect, or another doubt; inactive = no such curve, though single readings can be large; an effect the other way counts as inactive or inconclusive. % is set by controls: 0 for no effect and ±100 for the full control effect.

SMILES	Giardia FBPA inh	Pf growth 48h	Sm TGR inh	Pf growth 96h	HCMV antiviral
Cc1ccccc1CSc1ccc(S(=O)(=O)N2CCCC2)cn1	/	/	/	/	-6
CCCNC(=O)c1ccc(N2CCC3(CC2)CC(c2ccccc2)=NO3)c(NC(=O)c2ccc(Br)cc2)c1	-6%	?	5%	1.9µM*	17
CN(C)CCCN1c2ccc3ccccc3c2Sc2cccc(Cl)c21	/	/	/	/	3
O=C(CC1COc2ccccc2O1)NCc1ccccc1 (centres undefined)	2%	-11%	-8%	/	-5
CSc1ccc2c(c1)N(CCC1CCCCN1C)c1ccccc1S2 (centres undefined)	-9%	9.3µM*	5%	?	?
O=C(COc1ccc(Br)cc1)NC(=S)Nc1ccccc1N1CCOCC1	-2%	4%	1%	?	30
N#Cc1c(-n2ncnc2-c2cccc(Cl)c2)sc2c1CCCCC2	/	/	-11%	/	-1
CC(=O)c1ccc(N(C(=O)c2csnn2)C(C(=O)NC2CCCC2)c2ccccc2)cc1 (centres undefined)	-4%	-19%	10%	18%	1
C=C(C)CSc1nnc(-c2cccc(S(=O)(=O)N(C)C)c2)n1-c1cc(OC)ccc1OC	-6%	?	-1%	/	-71*
O=C(CSc1ncc(-c2ccc(Cl)cc2)[nH]1)Nc1ccccc1F	/	/	5%	/	-30
O=C(Nc1ccccc1C(=O)NC1CC1)c1ccc([N+](=O)[O-])o1	/	?	?	10µM*	-14
COc1cc(NS(=O)(=O)c2ccc3c(c2)CCCN3C(C)=O)cc(OC)c1OC	/	/	4%	/	-38
COc1ccc(N2CCc3c(C)nc4c(OC)cccc4c32)cc1	0%	?	-2%	?	-66*
Cc1ccc(NC(=O)Cc2nnc(SCC(=O)NC3CCCC3)n2C)c(C)c1	6%	3%	-2%	6%	-19
CCOC(=O)C1CCN(c2nc3c(S(=O)(=O)c4ccccc4)nnn3c3ccsc23)CC1	/	/	-1%	/	0
COc1ccc(OC)c(/C=C/c2c([N+](=O)[O-])c(=O)n(C)c(=O)n2C)c1	4%	?	-7%	-27%	-5
CC12CC3(C)CC(C)(C1)CC(C(=O)NC(=S)N1CCCC1)(C2)C3	10%	6.6µM*	1%	?	-16
Cc1cccc(Cn2c(CN3CCC(C(=O)NCCc4ccccc4)CC3)cc3ccccc32)c1	/	/	2%	/	14
COc1ccc(C(=O)Nc2cccc(/C=C/c3nc4ccccc4c(=O)[nH]3)c2)cc1	-7%	38%	10%	72%	-84*
Nc1ccccc1SC1CC(=O)N(c2ccccc2Cl)C1=O (centres undefined)	0%	5%	-2%	39%	-35
C[C@@H]1CC=C[C@H]2[C@H]1C(=O)N(Cc1ccccc1)[C@H]2c1ccc2ccccc2c1	-1%	10µM*	-22%	3.7µM*	-36
COc1cccc(NC(=O)CSCc2cc(=O)c3ccc(C)c(C)c3[nH]2)c1	/	/	-3%	/	10
CCOC(=O)N1CCN(C(=O)CSc2ccc(C(=O)OC)cc2[N+](=O)[O-])CC1	2%	-19%	2%	4.7µM*	9
CC1(C)C[C@H]2C=C(C=O)[C@]3(C=O)C[C@]3(C)[C@H]2C1	-3%	?	50µM*	?	9
CC[C@@]1(c2ccccc2)NC(=O)N(C)C1=O	/	-19%	/	-22%	/
SMILES	Giardia FBPA inh	Pf growth 48h	Sm TGR inh	Pf growth 96h	HCMV antiviral
CO/N=C/c1ccc(N2CCN(C(=O)c3ccc(Cl)cc3Cl)CC2)c([N+](=O)[O-])c1	-2%	-10%	6%	-31%	-98*
O=C1CC(C(=O)O)S/C(=N\NC(=O)c2ccccc2)N1 (centres undefined)	?	-9%	7%	17%	-82*
CC(Oc1ccccc1F)C(=O)NNC(=O)c1ccc(F)c(S(=O)(=O)N2CCOCC2)c1 (centres undefined)	/	7%	-1%	-26%	5
Cc1ccc(S(=O)(=O)NNc2ccccc2)c(C)c1	?	12%	40µM*	-10%	57
COCCNC(=O)C(c1ccc(C)o1)N(C(=O)Cn1nnc2ccccc21)c1ccccc1 (centres undefined)	1%	-19%	/	?	?
CCCCOc1cccc(C(=O)Nc2cc(NC(=O)c3ccco3)ccc2OC)c1	/	/	0%	/	-104*
CCCCOc1ccccc1C1NC(=O)CCC1[N+](=O)[O-] (centres undefined)	?	-7%	0%	-21%	16
CCOC(=O)/C(=N/Nc1ccc(C)cc1)S(=O)(=O)c1ccc(Cl)cc1	2%	7%	-23%	/	52
Cc1ccc(C2c3[nH]c4ccccc4c3C[C@H]3C(=O)N(c4ccccc4C(=O)N4CCC(C(=O)O)CC4)C(=O)N23)cc1 (some centres undefined)	2%	12µM*	-18%	5.9µM*	2
Cc1nc2ccc(NC(=O)c3ccc(C)c(S(=O)(=O)N4CCOCC4)c3)cc2s1	/	?	-10%	?	-72*
O[C@@H](c1cc(C(F)(F)F)nc2c(C(F)(F)F)cccc12)[C@H]1CCCCN1	/	0.033µM*	0%	0.015µM*	24
CC(=O)NC1=NN(C(C)=O)C(C)(c2cccs2)S1 (centres undefined)	6%	28%	4%	10µM*	-31
CCOC(=O)C1=C(C)N(c2ccccc2)C(=O)C1	8%	-6%	-17%	10µM*	-10
O=C1N/C(=C/c2ccc(N3CCCC3)cc2)C(=O)N1c1ccccc1	-3%	77%	-10%	?	3
O=C(CN1C(=O)COc2ccc(S(=O)(=O)N3CCCC3)cc21)Nc1cccc(F)c1	4%	0%	3%	?	-5
CCCC(=O)NC(c1cccs1)c1cc(Cl)c2cccnc2c1O (centres undefined)	3%	3.7µM*	1%	?	-114*
CCOC(=O)c1c(NC(=S)Nc2ccccc2)sc2c1CCN(CC)C2	-18%	6.6µM*	-27%	58%	23
Cn1ccc2c(/C=C/c3ccc(F)cc3)cc3c(c21)C1CCC3C1 (centres undefined)	/	/	/	/	-67*
Cc1nc2cnc(N3CCN(C)CC3)nc2n(C)c1=O	0%	/	/	/	/
CCC(C)NC(=O)CSc1nc(-c2cccs2)cc(C(F)(F)F)n1 (centres undefined)	2%	/	0%	5.2µM*	?
CC(C)C[C@H]1COc2cccc(N3CCOCC3)c2S(=O)(=O)N1	/	/	/	/	-16

Assay outcomes as filed in PubChem.
